The values that follow come from PubChem BioAssay AID1240 (Sanford-Burnham Center for Chemical Genomics, 2008).

The structures appear in SMILES notation. The whole screen tested about 50,000 compounds, of which about 800 (1.6%) showed an effect of 50% or more. Many of the other results were omitted from the sample, so strong results are more common in it than they were.

Sequence of Bcl-2-like protein 10 (Homo sapiens) (Q9HD36 whole entry, looked up): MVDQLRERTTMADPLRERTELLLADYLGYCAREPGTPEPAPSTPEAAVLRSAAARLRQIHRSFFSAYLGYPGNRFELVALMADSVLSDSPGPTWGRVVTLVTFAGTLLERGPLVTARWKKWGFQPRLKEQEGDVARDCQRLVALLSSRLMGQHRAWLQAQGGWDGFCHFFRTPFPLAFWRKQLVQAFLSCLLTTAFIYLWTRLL

This assay addresses Bcl-2-like protein 10 (Homo sapiens) (UniProt Q9HD36). The assay can be described thus: Phenotype converters, Bcl-B/TR3 peptide binding displacement, primary biochemical FP (AID 1240).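 Further: 0% = Bcl-B with tracer peptide and DMSO and 100% = tracer peptide lacking Bcl-B.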 As to conditions: GST-Bcl-B / FITC-TR3 peptide fluorescence polarization; stronger effect = higher value; compound at 3.75 mg/L. On the technique in general: In fluorescence polarisation assays a small probe gives low polarisation when free and higher when bound to something large.
For `O=C1NC(=O)N(c2ccc(Br)cc2)C(=O)/C1=C/c1ccco1`, the displacement is 30.1%.

For `O=CN1N=C(c2ccccc2)CC1(O)C(F)(F)F` (configuration not stated), the displacement was found to be 13.4%.

Take `O=C(O)C(Cc1ccccc1)n1c(O)c(/C=C2\C=Nc3ccccc32)sc1=S` (configuration not stated): the displacement worked out at -2.3%.

Regarding `COCCNCCOc1c(C)cc(Cl)cc1C`, the displacement stood at 7.2%.

As to `COc1ccc(C2=C/C(=C\c3ccc(OC(C)=O)c(OC)c3)C(=O)O2)cc1`, the displacement was 39.4%.

Take `O=C(Nc1ccc2nn(-c3ccc(F)cc3)nc2c1)c1ccc(-c2ccc([N+](=O)[O-])cc2)o1`: the displacement is 8.2%.

Consider `O=C(CC1Nc2ccccc2NC1=O)Nc1ccc(Br)cc1` (configuration not stated), for which the displacement amounted to -5.1%.

As for `COc1cc(C)nc(Nc2nc(C)c3cc(C)ccc3n2)n1`, the displacement was determined as 107%.

Take `COc1cc(OC)cc(C(=O)Nc2cc(-c3nc4cc(Cl)ccc4o3)ccc2C)c1`: the displacement was 110%.

Consider `FC(F)(F)c1ccccc1CN1CCN(C2CCCCC2)CC1`, for which the displacement is 1.4%.

As to `CCOc1cc(C(=S)N2CCOCC2)ccc1OC(=O)c1cccc([N+](=O)[O-])c1`, the displacement was found to be 8.7%.

`C=CCN1C(=O)/C(=C\c2ccc(-c3ccc([N+](=O)[O-])cc3)o2)C(=O)NC1=S`: the displacement was determined as 12.1%.

As for `CCc1ccccc1NC(=O)/C(C#N)=C/c1cn(CC(=O)Nc2ccccc2)c2ccccc12`, the displacement was -26.1%.

`Cc1ccccc1N1C(=O)NC(=O)/C(=C/c2cn(CC(=O)Nc3ccccc3)c3ccccc23)C1=O`: the displacement amounted to 53.6%.

Take `O=C1NC(=Nc2cccc(O)c2)S/C1=C\c1ccc(F)cc1`: the displacement was 75.8%.

`Cc1ccc(S(=O)(=O)Oc2ccc(/C=C3/SC(=S)N(C)C3=O)cc2)cc1`: the displacement was -3.3%.

In the case of `Cc1cc(/C=C2\C(=O)NC(=O)N(c3ccc4c(c3)OCO4)C2=O)c(C)n1-c1cccc([N+](=O)[O-])c1`, the displacement came out at 52.7%.

In the case of `CC(C)(C)c1cc(C(=O)N/N=C/C=C/c2ccccc2)n[nH]1`, the displacement amounted to -9.5%.

Take `CCOc1ccc(Nc2ccc3noc4c3c2C(=O)c2ccccc2-4)cc1`: the displacement is -2%.

`CCc1ccc(OCC(=O)Nc2ccc(-c3nc4ccccc4o3)c(O)c2)cc1`: the displacement was 0.8%.

`O=C(Nc1cc(Cl)cc(Cl)c1)c1ccc(CN2CCc3ccccc3C2)cc1`: the displacement was -3.7%.

In the case of `O=C(Nc1ccc(-c2nc3ccccc3s2)c(O)c1)c1ccc(-c2cccc([N+](=O)[O-])c2)o1`, the displacement was 6.1%.

On to `CC(=O)C1=C(O)C(=O)N(CCN2CCNCC2)C1c1cccc(F)c1` (configuration not stated), for which the displacement came out at -17.2%.

As to `COc1ccc(C(=O)/C=C/c2ccc(-c3ccccc3[N+](=O)[O-])o2)cc1`, the displacement worked out at 13.8%.

`CC(=O)c1ccc(NC(=O)c2cnccn2)cc1`: the displacement was 37.3%.

As for `Cc1ccccc1OCCOc1ccc(/C=C2/SC(=S)N(C)C2=O)cc1`, the displacement was found to be 0.3%.

As to `Cc1ccc(N2C(=O)NC(=O)/C(=C/c3ccc(C)c([N+](=O)[O-])c3)C2=O)cc1`, the displacement is -16.7%.

For the compound `CCOc1ccc(-c2nc(Cc3ccccc3OC)no2)cc1`, the displacement turned out to be -6.4%.

Take `Cc1ccc(NC(=O)/C=C/c2ccccc2)cc1`: the displacement was -3.5%.

For `COc1ccc(N2C(=O)/C(=C\C(Br)=C\c3ccccc3)SC2=S)cc1`, the displacement is 5.6%.

Turning to `COc1ccc(Cl)cc1NC(=O)c1cc(-c2cccs2)nc2ccccc12`, the displacement came to 8.5%.

Take `COc1ccc(Cl)cc1NC(=O)C1=C(C)NC(=O)NC1c1cccc2ccccc12` (configuration not stated): the displacement was determined as 15.4%.

As to `O=C1NC(=O)N(c2ccc(Cl)cc2)C(=O)/C1=C\c1ccc(N2CCCC2)cc1`, the displacement worked out at 71.4%.

In the case of `Cc1ccc(-c2nc3cc(Cl)ccc3o2)cc1NC(=O)c1ccc2ccccc2c1`, the displacement came to 128%.

Consider `COc1ccc(N2C(=O)c3cccc4c(N5CCNCC5)ccc(c34)C2=O)cc1`, for which the displacement stood at 37.2%.

For the compound `O=C(Nc1ccc(Cl)c(Cl)c1)c1ccc([N+](=O)[O-])o1`, the displacement was -8%.

Regarding `NC(=O)c1ccc(NC(=O)C2CCCC2)cc1`, the displacement was -4%.

For the compound `CCc1ccc(C(=O)CC2(O)C(=O)Nc3ccc(Br)cc32)cc1` (configuration not stated), the displacement was 2.3%.

With `COn1c(=O)c(-c2ccccc2)[n+]([O-])c2ccccc21`, the displacement was 15.9%.

With `COC(=O)C1=C(C)N(C)C(=O)/C1=C\c1ccc2c(c1)OCO2`, the displacement was found to be -0.7%.

As to `O=c1[nH]c2ccccc2nc1/C=C(\O)c1cccs1`, the displacement was 98.7%.

Regarding `COc1ccccc1OCCn1cc(/C=C2/SC(=S)N(Cc3ccccc3)C2=O)c2ccccc21`, the displacement was 112%.

Take `Cc1cc(-n2c(C)cc(C=O)c2C)ccc1I`: the displacement stood at -15.5%.

Take `COc1ccccc1N1C(=O)c2cccc3c(N(C)C)ccc(c23)C1=O`: the displacement amounted to 42.1%.

`O=C(NN1C(=O)/C(=C\c2ccccn2)SC1=S)c1ccccc1`: the displacement amounted to -15.1%.

Regarding `N/C(=N\OC(=O)c1cccc(F)c1)c1ccccc1`, the displacement worked out at -7.1%.

`COc1ccc(C=C2C(=O)N(c3ccc(C)cc3)C(=S)N(c3ccc(C)cc3)C2=O)cc1C(=O)O`: the displacement was 15%.

As for `COc1cccc(OC)c1C(=O)Nc1ccc(C(=O)Oc2ccccc2)c(O)c1`, the displacement is -9.1%.

Take `C=CCN1C(=O)/C(=C\c2ccc(OCc3ccc(Br)cc3)c(OC)c2)SC1=S`: the displacement worked out at -11.3%.

On to `COc1ccc(-n2c(=O)c3c4c(sc3n3c(SCCC(C)C)nnc23)CCCC4)cc1`, for which the displacement is 89.8%.

As to `Cc1ccc(-c2nc3ccccc3o2)cc1NC(=O)COc1ccccc1[N+](=O)[O-]`, the displacement was determined as -7.1%.

For `Cc1ccccc1OCC(=O)Nc1ccc2c3c(cccc13)CC2`, the displacement stood at 107%.

With `COc1ccc(CC(=O)O/N=C(\N)Cc2ccc([N+](=O)[O-])cc2)cc1OC`, the displacement worked out at 14.2%.

For the compound `COc1cccc(C(=O)N2N=C(c3cccnc3)CC2(O)C(F)(F)F)c1` (configuration not stated), the displacement was found to be -2.9%.

As to `O=C(Nc1ccc(Cl)c(Cl)c1)c1cc2ccccc2o1`, the displacement was 2.9%.

Regarding `CCN1C(=O)/C(=C\c2ccc(OCc3cccc4ccccc34)cc2)SC1=S`, the displacement turned out to be 106%.

Turning to `CCOC(=O)N1CCN(C(=O)Nc2ccc3nc4c5ccccc5c5ccccc5c4nc3c2)CC1`, the displacement is 22.4%.

Regarding `O=C(/C=C/c1ccc(F)cc1)NC(=S)NCc1ccco1`, the displacement is 18.2%.

In the case of `COC(=O)C1=C(C)N(c2ccccc2)C(=O)/C1=C\c1ccc(C(=O)OC)cc1`, the displacement came out at 130%.

Consider `Cc1ccc(-c2csc(NC(=O)C3C4CCC(C4)C3C(=O)O)n2)c(C)c1` (configuration not stated), for which the displacement is -0.1%.

As to `Clc1ccccc1-c1nnc(-c2ccc(-c3ccccc3)cc2)o1`, the displacement came to 5.2%.

As to `CCOc1cc(/C=C2\SC(=S)N(CCS(=O)(=O)O)C2=O)ccc1O`, the displacement amounted to -60.3%.

With `Cc1cccc(N2C(=O)NC(=O)/C(=C/c3ccc(-c4ccc(C(=O)O)cc4)o3)C2=O)c1`, the displacement is -58.8%.

Regarding `COc1ccc(/C=C2/Sc3ccccc3C2=O)cc1[N+](=O)[O-]`, the displacement came to -5.3%.

With `COc1ccc(Cl)cc1N=CC1=C(O)CC(C)(C)CC1=O`, the displacement is 3.1%.

For the compound `COc1ccccc1OCCOc1cccc(/C=C2/SC(=S)N(C)C2=O)c1`, the displacement was 95.5%.

`O=C(O)c1cccc2c1NC(c1ccccc1Br)C1CC=CC21` (configuration not stated): the displacement was 132%.

Regarding `CCCC1=NN2C(=N)/C(=C/c3ccc(-c4ccc(C(=O)OCC)cc4)o3)C(=O)N=C2S1`, the displacement came out at 164%.

`Cc1c(NC(=O)/C=C/c2cccc([N+](=O)[O-])c2)cccc1-c1nc2ncccc2o1`: the displacement was 74.8%.

On to `C=C(C)CNC(=S)NC1=C(C)N(C)N(c2ccccc2)C1=C`, for which the displacement was determined as -10.7%.

Regarding `COc1ccccc1/C=C1\SC(=S)N(C2CCS(=O)(=O)C2)C1=O` (configuration not stated), the displacement amounted to 137%.

Turning to `CCOc1ccccc1C(=O)NCCc1nc2ccccc2[nH]1`, the displacement was 4.7%.

For `COc1ccc(/C=C2/C(=O)ON=C2c2ccccc2)cc1`, the displacement is 13.6%.

`C=CCOc1ccc(/C=C2/C(=O)NC(=O)N(c3ccc(C)cc3)C2=O)cc1OCC`: the displacement is -2.8%.

In the case of `COc1ccc(CNC(=O)CN(c2c(C)n(C)n(-c3ccccc3)c2=O)S(=O)(=O)c2ccccc2)cc1`, the displacement is -6.2%.

Regarding `CCOc1ccc2nc(SC)nc(C)c2c1`, the displacement stood at -3.6%.

For the compound `CCOc1ccccc1NC(=O)C1CN(S(=O)(=O)c2ccccc2)CCN1S(=O)(=O)c1ccccc1` (configuration not stated), the displacement amounted to 11.2%.

`Cc1ccc(C(=O)Nc2ccc(-c3nc4ncccc4o3)cc2)cc1C`: the displacement is 21.5%.

In the case of `O=C(NCCO)/C(=C/c1cccc([N+](=O)[O-])c1)NC(=O)c1cccs1`, the displacement was 0%.

For the compound `CN(C)CCCNC(=O)/C=C/c1ccc(C(C)(C)C)cc1`, the displacement is 6.4%.

As to `Cc1cc(/C=C2/SC(=O)NC2=O)c(C)n1-c1cccc(Cl)c1`, the displacement came out at 18.6%.

Turning to `Cc1ccc(/C=C/C(=O)N2CCN(c3ccccc3)CC2)o1`, the displacement is 3.6%.

In the case of `CCOc1ccc(/C=C2\SC(=O)N(c3ccccc3)C2=O)cc1`, the displacement was -1.9%.

For `COc1cc(/C=C2/SC(=S)NC2=O)ccc1OCc1ccc(I)cc1`, the displacement stood at -8.4%.

Turning to `CC(=O)NC1=NC(=O)/C(=C\c2ccc(-c3ccccc3C(=O)O)o2)S1`, the displacement is 14.5%.

In the case of `COc1ccc(N2C(=O)NC(=O)/C(=C/c3cccn3-c3cccc([N+](=O)[O-])c3)C2=O)cc1`, the displacement was -4%.

As to `CC(=O)Oc1ccccc1/C=C1\C=C(c2ccc(Br)cc2)OC1=O`, the displacement came out at 12%.

As for `CCc1ccccc1NC(=O)C(F)(Cl)C(F)(F)F` (configuration not stated), the displacement came out at -3.1%.

Regarding `Cc1cc(C)cc(CC2CC(=O)N(c3ccc(Br)cc3)C2=O)c1` (configuration not stated), the displacement turned out to be -8%.

As to `COc1ccc(-c2nc3c(n2O)CCC/C3=N\O)cc1OC`, the displacement amounted to 16.6%.

In the case of `FC(F)(F)c1cccc(NC(=S)NCc2ccc3c(c2)OCO3)c1`, the displacement came out at -6.8%.

`Cc1ccccc1C(=O)Nc1cccc(NC(=O)c2ccc(-c3cccc(Cl)c3)o2)c1`: the displacement worked out at 0.6%.

In the case of `COc1cc2c(NCc3ccco3)cc(O)c(CC(=O)Nc3ccc(Cl)cc3)c2cc1OC`, the displacement is 13%.

As to `CN(C)/C=C1\C=C2C(=O)c3ccccc3N2C1=O`, the displacement came out at 162%.

As to `O=C(c1sc2ccccc2c1Cl)N1CCN(Cc2ccc3c(c2)OCO3)CC1`, the displacement was 0.4%.

As to `CCOC(=O)C1=C(C)N=c2s/c(=C\c3cccs3)c(=O)n2C1c1cccc(OC)c1` (configuration not stated), the displacement is 12.9%.

For `COc1ccccc1-n1c(O)c(C=Nc2ccccc2Cl)c(=O)[nH]c1=O`, the displacement is 1.2%.

`COc1ccc(/C=C2\C=C(c3ccc(Cl)cc3)OC2=O)cc1OC`: the displacement worked out at 147%.

As to `Cc1ccc(-n2c(O)c(/C=N/n3cnnc3)c3ccccc3c2=O)cc1`, the displacement worked out at 5.8%.

As for `CCCCOc1ccccc1NC(=O)C(c1ccccc1)c1ccccc1`, the displacement is -16.9%.

Turning to `Cc1cc(/C=C2\C(=O)NC(=O)N(c3ccc4c(c3)OCO4)C2=O)c(C)n1-c1cccnc1`, the displacement stood at 136%.

Take `CC(C)(C)NC(=O)c1cc2nc(-c3ccccc3)cc(C(F)(F)F)n2n1`: the displacement came to 13%.

With `COc1ccc(/C=C2\SC(=S)N(c3ccc(F)cc3)C2=O)cc1OC`, the displacement turned out to be 105%.

As for `O=C1/C(=C\c2ccc3c(c2)OCO3)SC(=S)N1CCc1ccccc1`, the displacement was -2.3%.

As for `Cc1cc(NC(=O)CCN2C(=O)/C(=C/c3ccccc3)SC2=S)no1`, the displacement worked out at 5.3%.

For the compound `Cc1cc2nc(-c3cc(NC(=O)COc4ccc([N+](=O)[O-])cc4)ccc3O)oc2cc1C`, the displacement turned out to be 0.2%.

`O=C1/C(=C/c2cn(-c3ccccc3)nc2-c2cccs2)SC(=S)N1Cc1ccccc1`: the displacement amounted to 115%.
